These results are taken from the supplement of paper PMC9694430.

Common to all, as to assay: thermal shift delta Tm vs DMSO control; higher = stronger stabilization (binding)
Common to all, as to settings: 12.5 µM; protein concentration 2 µM

Experiment [1] relates to LOC_OS02G45750-cb003. The method in brief:
(§1)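 Compounds dissolved in DMSO were added to purified rice kinase domain constructs, which had been expressed in E. coli, for differential scanning fluorimetry. Each well held 19.5 μl of 2 μM kinase in 100 mM potassium phosphate pH 7.5, 150 mM NaCl, 10% glycerol and 5 × SYPRO Orange. Fluorescence was followed from 25°C to 95°C at a rate of 0.05°C/s. Shifts in Boltzmann-fitted melting temperature are triplicate means relative to DMSO-only protein.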

Experiment [2] concerns LOC_OS02G54510-cb004. The method in brief: as §1
In experiment [3] the test system is LOC_OS03G04050-cb001. The essentials:
as §1

For experiment [4], the system named is LOC_OS03G12390-cb001. The method in brief: as §1
Experiment [5] has as its system LOC_OS03G27990-cb004. The method in brief:
as §1

Experiment [6] relates to LOC_OS03G50450-cb001. The essentials:
as §1

Experiment [7] concerns LOC_OS03G50810-cb003. The essentials: as §1
For experiment [8], the system named is LOC_OS04G35114-cb001. The method in brief: as §1
Experiment [9] concerns T1, LOC_OS04G38480-cb003.
T1 sequence (whole entry): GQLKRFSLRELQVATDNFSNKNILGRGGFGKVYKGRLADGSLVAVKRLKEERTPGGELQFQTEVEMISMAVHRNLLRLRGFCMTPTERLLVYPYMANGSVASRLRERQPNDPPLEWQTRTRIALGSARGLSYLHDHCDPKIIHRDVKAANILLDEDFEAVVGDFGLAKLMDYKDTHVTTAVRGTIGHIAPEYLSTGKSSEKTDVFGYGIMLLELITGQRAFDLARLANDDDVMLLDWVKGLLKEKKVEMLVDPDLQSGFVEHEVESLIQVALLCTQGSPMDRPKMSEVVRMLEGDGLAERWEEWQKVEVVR
The essentials: as §1

Experiment [10] concerns T2, LOC_OS04G41100-cb001.
T2 sequence (whole entry): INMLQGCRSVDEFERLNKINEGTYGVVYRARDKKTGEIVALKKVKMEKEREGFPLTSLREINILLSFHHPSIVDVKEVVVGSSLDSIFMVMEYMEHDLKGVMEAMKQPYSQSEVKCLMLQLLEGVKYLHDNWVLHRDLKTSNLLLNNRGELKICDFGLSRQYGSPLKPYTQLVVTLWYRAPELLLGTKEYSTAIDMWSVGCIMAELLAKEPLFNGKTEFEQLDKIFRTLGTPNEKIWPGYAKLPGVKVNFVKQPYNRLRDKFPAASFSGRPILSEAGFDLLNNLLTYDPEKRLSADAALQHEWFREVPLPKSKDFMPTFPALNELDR
The method in brief:
as §1

For the compound `CC1(C)OC(=O)C=C[C@]2(C)[C@H]3CC[C@@]4(C)[C@H](c5ccoc5)OC(=O)[C@H]5O[C@]54[C@]3(C)C(=O)C[C@@H]12` [Obacunone], the “thermal shift delta Tm” value in experiment [1] was 0.46 °C; in experiment [2] it was -0.19 °C; in experiment [3], 0.48 °C; in [4], 0.2 °C; in [5] it was 0.14 °C; in [6] it was 0.72 °C. Also, the “thermal shift delta Tm” value in [7] is 0.54 °C; in experiment [8] it was -0.27 °C; in experiment [9], 1.66 °C; in [10] it was 0.27 °C.

As for `Cc1c(C(=O)N2CCOc3ccc(-c4ccc(N)nc4)cc3C2)ccc(S(C)(=O)=O)c1F`, the “thermal shift delta Tm” value in experiment [1] is 0.79 °C; in [2], 0.21 °C; in [3], 0.5 °C; in [4], 0.38 °C; in [5], 0.27 °C; in experiment [6] it was 0.12 °C. The “thermal shift delta Tm” value was determined as 0.24 °C in experiment [7], 0.73 °C in experiment [8], 0.22 °C in experiment [9] and 0.43 °C in [10].

For the compound `CNC(=O)c1ccc(-c2cnc3ncc(Cc4ccc5ncccc5c4)n3n2)cc1F`, the “thermal shift delta Tm” value is 0.61 °C in experiment [1]; 0.23 °C in [2]; 0.48 °C in experiment [3]; -0.1 °C in experiment [4]; 0.21 °C in experiment [5]; 0.36 °C in [6]. The “thermal shift delta Tm” value in experiment [7] was determined as 0.27 °C; in [8] it was 0.19 °C; in experiment [9], 2.02 °C; in experiment [10], 0.27 °C.

For `C[C@H]1[C@H](C)CC[C@]2(C(=O)O)CC[C@]3(C)C(=CC[C@@H]4[C@@]5(C)C[C@@H](O)[C@H](O)[C@@](C)(CO)[C@@H]5CC[C@]43C)[C@H]12` [Asiatic Acid], the “thermal shift delta Tm” value was 0.12 °C in experiment [1]; -0.04 °C in experiment [2]; 0.11 °C in [3]; -0.01 °C in [4]; 0.08 °C in experiment [5]; 0.19 °C in [6]. The “thermal shift delta Tm” value in experiment [7] is 0.31 °C; in experiment [8], -0.09 °C; in [9], 0.96 °C; in experiment [10], 0.3 °C.

Regarding `COc1ccc(CCNCc2ccc(OCc3ccc(Cl)nc3)c(OC)c2)cc1OC`, the “thermal shift delta Tm” value in experiment [1] was -0.45 °C; in experiment [2], 0 °C; in experiment [3], 0 °C; in experiment [4], -0.53 °C; in experiment [5] it was 0.12 °C; in [6] it was -0.17 °C. The “thermal shift delta Tm” value turned out to be 0.18 °C in experiment [7], 0.23 °C in experiment [8], 0.05 °C in experiment [9] and 0.41 °C in experiment [10].

Turning to `CNC(=O)c1ccc(Nc2ncc(C(F)(F)F)c(NCc3nccnc3N(C)S(C)(=O)=O)n2)cc1`, the “thermal shift delta Tm” value is 9.52 °C in experiment [1]; 1.99 °C in [2]; 0.04 °C in experiment [3]; 5.45 °C in experiment [4]; 3.54 °C in [5]; 2.16 °C in [6]. Also, the “thermal shift delta Tm” value in [7] turned out to be 4.32 °C; in experiment [8] it was 5.66 °C; in experiment [9] it was 2.85 °C; in experiment [10], 1.45 °C.

For the compound `C[C@@H](Nc1cc(F)cc(F)c1)c1cc(C(=O)N(C)C)cc2c(=O)cc(N3CCOCC3)oc12`, the “thermal shift delta Tm” value is -0.34 °C in [1]; -0.01 °C in experiment [2]; 0.03 °C in experiment [3]; 0 °C in experiment [4]; 0.1 °C in experiment [5]; -0.15 °C in [6]. Besides, the “thermal shift delta Tm” value is 0.15 °C in [7], 0.51 °C in experiment [8], 1.21 °C in [9] and 0.16 °C in [10].

In the case of `COc1cc(Nc2ncc(F)c(Nc3ccc4c(n3)NC(=O)C(C)(C)O4)n2)cc(OC)c1OC` [R406 (free base)], the “thermal shift delta Tm” value in [1] stood at 4.87 °C; in experiment [2], 3.74 °C; in [3] it was 0.5 °C; in experiment [4], 7.52 °C; in experiment [5], 1.81 °C; in experiment [6], 8.85 °C. The “thermal shift delta Tm” value in experiment [7] is 4.46 °C; in [8], 2.9 °C; in [9], 4.51 °C; in experiment [10], 1.22 °C.

Turning to `Cn1ncc(Cl)c1-c1cc(C(=O)N[C@H](CN)Cc2ccc(F)c(F)c2)oc1Cl`, the “thermal shift delta Tm” value was 1.04 °C in experiment [1]; -0.14 °C in experiment [2]; 0.46 °C in experiment [3]; 1.31 °C in experiment [4]; 0.14 °C in [5]; 0.74 °C in experiment [6]. Also, the “thermal shift delta Tm” value worked out at 0.51 °C in experiment [7], 0.52 °C in experiment [8], 1.58 °C in [9] and 0.63 °C in experiment [10].
